Source: PubChem BioAssay (NCI)
About 83,000 compounds went through this panel and 20% of them were active in at least one assay; those are over-represented in the sample as a whole.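 Cells were grown in 96-well plates and exposed to the test compound at a single concentration for 48 hours; results are reported as percent growth, with values below 10 considered active.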 The source made the active and inactive calls.

Legend:
Test in all cases: NCI-60 one-dose screen, 48 h (100 = growth as untreated, 0 = no growth, -100 = all killed)
Conditions in all cases: 10 µM unless noted
[1] = system: RPMI-8226 leukemia
[2] = system: OVCAR-8 ovarian
[3] = system: OVCAR-5 ovarian
[4] = system: OVCAR-4 ovarian
[5] = system: SK-OV-3 ovarian
[6] = system: OVCAR-3 ovarian
[7] = system: HS 578T breast
[8] = system: NCI/ADR-RES ovarian
[9] = system: T-47D breast
[10] = system: IGROV1 ovarian

Measured: growth

COc1cc(C2C(C#N)=C(N)OC3=C2C(=O)c2ccccc2C3=O)cc(OC)c1OC (stereo not given)
inactive: [1] 18.5% | [2] 17.4% | [3] 44% | [4] 74.1% | [5] 29.9% | [8] 70.5% | [9] 67.3%
active: [6] 3.34% | [7] 8.28%

N#C/C(=C\c1c(-c2ccccc2)[nH]c2ccccc12)S(=O)(=O)c1ccccc1
active: [1] -43.1% | [6] -27.9% | [8] 7.91%
inactive: [2] 43.3% | [3] 75.1% | [4] 83% | [5] 30.5% | [7] 15.9% | [9] 38.9%

COc1ccc(C2=NN(/C=C3\SC(=O)NC3=Nc3ccc(F)cc3)C(c3ccc(F)cc3)C2)cc1 (stereo not given)
inactive: [1] 88.7% | [2] 95.3% | [3] 96.1% | [4] 101% | [5] 102% | [6] 104% | [7] 99% | [8] 103% | [9] 89.7%

O=c1c(-c2nc3ccccc3[nH]2)cc2ccccc2n1Cc1cn(Cc2ccc(F)cc2)nn1
active: [3] -20.5% | [10] 9.95% | [6] 3.02% | [7] -6.42%
inactive: [1] 16.7% | [2] 28.5% | [4] 43.5% | [8] 31.7% | [9] 42.3%

Cc1cccc2c(=O)c3c(sc12)c(N1CCNCC1)nc1ccccc13
active: [1] 7.41%
inactive: [2] 83.9% | [3] 90.2% | [4] 73.9% | [10] 33.6% | [6] 63.7% | [7] 73% | [8] 83.1% | [9] 86.9%

COc1cccc2c(=O)c3c(sc12)c(NCCCNCCO)nc1ccccc13
inactive: [1] 29.1% | [2] 49.8% | [3] 77.8% | [4] 42.4% | [10] 26.2% | [6] 54.6% | [7] 35.9% | [8] 60.6% | [9] 72.1%

COc1cc2nc(NC3CCCC3)nc(NC3CCN(C(C)C)CC3)c2cc1OC
active: [1] -10.7%
inactive: [2] 89.7% | [3] 107% | [4] 69% | [10] 82% | [6] 89.4% | [7] 79.6% | [8] 101% | [9] 17.4%

c1ccc2c(c1)oc1cc3sccc3nc12
inactive: [1] 99.4% | [2] 101% | [3] 109% | [4] 102% | [10] 95.8% | [6] 107% | [7] 101% | [8] 102% | [9] 101%

NCCOc1ncccc1/C=C1\c2ccccc2-c2ccc([N+](=O)[O-])cc21
active: [1] -21.5% | [2] -13% | [3] -72.8% | [4] -69.2% | [10] -80.2% | [6] -77.7% | [7] -5.23% | [8] -45.4% | [9] -30.4%

COc1cc(/C=C2\CN(C)C/C(=C\c3cc(CN4CCOCC4)c(O)c(OC)c3)C2=O)cc(CN2CCOCC2)c1O
inactive: [1] 47.7% | [2] 20.1% | [3] 88.7% | [4] 58.9% | [10] 57.8% | [6] 22.2% | [7] 83.1% | [8] 94.7% | [9] 84.5%

O=C(Cn1cc(COc2ncnc3c2cnn3-c2ccccc2)nn1)Nc1ccccn1
inactive: [1] 84.4% | [2] 92.5% | [3] 93.7% | [4] 92.7% | [10] 95.4% | [6] 100% | [7] 88.3% | [8] 91.5% | [9] 80.9%

CCCCC1CCc2cccc3c(SCC(=O)N(C)c4ccc(Cl)cc4)cc[n+]1c23 (stereo not given)
inactive: [1] 110% | [2] 113% | [3] 116% | [4] 107% | [10] 121% | [6] 108% | [7] 116% | [8] 110% | [9] 104%

COC(=O)c1c2c(c(C)[n+]([O-])c1C)C(=O)C=C(NCc1ccc(F)c(F)c1)C2=O
active: [1] -6.01% | [2] -2.54% | [3] -83.1% | [4] -98.7% | [10] -67.3% | [6] -47.2% | [7] -20.4% | [8] -17.5% | [9] -42.5%

COc1ccc2c(c1)C=C1CSCC3=Cc4cc(OC)ccc4OC13O2
inactive: [1] 19.5% | [2] 25.4% | [3] 41.1% | [4] 47.8% | [10] 31.6% | [9] 48.4%
active: [6] -6.42% | [7] -0.917% | [8] -1.58%

CCCCC1COc2cccc3c2N1C=C/C3=C\C(=O)N(C)c1ccccc1 (stereo not given)
active: [1] 7.39%
inactive: [2] 52.9% | [3] 83.9% | [4] 50.7% | [10] 56.1% | [6] 49.2% | [7] 78.4% | [8] 86.4% | [9] 41.6%

O=C(NCc1ccco1)C1CN(c2ccc(Cl)cc2)N(c2ccc(Cl)cc2)C1=O (stereo not given)
active: [6] 3.64%
inactive: [1] 48% | [2] 66.4% | [3] 82.2% | [4] 57.7% | [10] 46.3% | [7] 36.7% | [8] 24.3% | [9] 43.2%

COc1cc(/C=C/C(=O)c2ccc(Cl)cc2)cc(CN2CCCCC2)c1O
inactive: [1] 50.9% | [2] 89.3% | [3] 99.7% | [4] 76.7% | [10] 90.5% | [6] 93.8% | [7] 85.4% | [8] 88.5% | [9] 79.3%

COc1cc(CNC(=O)Cc2ccccc2)ccc1OCc1cn(-c2ccc(F)cc2)nn1
inactive: [1] 89.8% | [2] 95.5% | [3] 108% | [4] 78.2% | [10] 106% | [6] 107% | [7] 99.1% | [8] 94.7% | [9] 94.7%

COC(=O)/C(CCC=C(C)C)=C1\[C@@H](OC(C)=O)C[C@@]2(C)[C@H]1C[C@@H](O)[C@H]1[C@@]3(C)CC[C@H](NCCO)[C@@H](C)[C@@H]3CC[C@@]12C
inactive: [1] 101% | [2] 101% | [3] 104% | [4] 107% | [10] 99.4% | [6] 105% | [7] 93.3% | [8] 101% | [9] 103%

COc1cccc(/C(C#N)=C/c2nc3c(N4CCOCC4)nc(Cl)nc3n2C)c1
active: [1] -23.5% | [2] 9.5% | [3] -37.6% | [4] -65.9% | [10] -29.8% | [6] -78.7% | [7] -7.18% | [9] -44.5%
inactive: [8] 25.9%

C=CCN1C(=O)/C(=c2\sc3n(c2=O)NC2C(N=3)N(CC)C(=O)N2CC)c2ccccc21 (stereo not given)
inactive: [1] 66.1% | [2] 48.2% | [3] 44.2% | [4] 39.2% | [10] 34.2% | [6] 22.5% | [7] 29.4% | [8] 18.7% | [9] 54.4%

Cn1c(/C=C(\C#N)c2cccc(C(F)(F)F)c2)nc2c(N3CCOCC3)nc(Cl)nc21
inactive: [8] 20.1%
active: [1] -23.4% | [2] 7.88% | [3] -53.7% | [4] -56.4% | [10] -27.7% | [6] -85% | [7] -12% | [9] -36.6%

O=Cc1c(OCc2cnnn2CC(=O)Nc2ccc(Cl)cc2)ccc2ccccc12
inactive: [1] 105% | [2] 99.2% | [3] 94.8% | [4] 100% | [10] 96% | [6] 103% | [7] 101% | [8] 102% | [9] 104%

NCCNc1nc2ccccc2c2c(=O)c3cc(F)cc(Cl)c3sc12
inactive: [10] 71.9% | [7] 59.9%
active: [1] -33.1% | [2] -49.2% | [3] -81.6% | [4] -73.4% | [6] -88.6% | [8] -44.9% | [9] -45.6%

CCN1C(=O)N(c2ccccc2)C2NN=c3s/c(=C4\C(=O)N(C(C)C)c5ccccc54)c(=O)n3C21 (stereo not given)
inactive: [1] 32% | [2] 31.6% | [3] 45.3% | [4] 45.8% | [10] 28.5% | [7] 24.6% | [8] 15.7% | [9] 53.8%
active: [6] 1.06%

Cc1cccc2c(=O)c3c(sc12)c(NCCN)nc1ccccc13
inactive: [7] 37.1%
active: [1] -37.9% | [2] -25% | [3] -46.9% | [4] -24.4% | [10] -70.1% | [6] -89.6% | [8] -45.5% | [9] -50.2%

COc1ccc2sc3c(NCCCN)nc4ccccc4c3c(=O)c2c1
inactive: [3] 82.8% | [4] 34.5% | [10] 58.6% | [7] 70.9% | [8] 68.3%
active: [1] -6.79% | [2] 0.199% | [6] -22.4% | [9] -32.6%

COc1ccc(/C=c2\sc3n(c2=O)NC2C(N=3)N(C)C(=O)N2C)cc1 (stereo not given)
inactive: [1] 96.1% | [2] 101% | [3] 95.1% | [4] 100% | [10] 99.8% | [6] 102% | [7] 95.9% | [8] 100% | [9] 102%

COc1ccccc1C1=C(Br)C(=O)c2nc(C)ccc2C1=O
inactive: [1] 104% | [2] 96.8% | [3] 110% | [4] 97.8% | [10] 97.3% | [6] 81% | [7] 104% | [8] 107% | [9] 69.6%

CN1C(=O)N(C)C2Nn3c(s/c(=C\c4ccc(Cl)cc4Cl)c3=O)=NC21 (stereo not given)
inactive: [1] 80.2% | [2] 69.3% | [3] 63.5% | [4] 67.6% | [10] 60.5% | [6] 30.7% | [7] 66.9% | [8] 35.6% | [9] 69.7%
